Among the data in PubChem BioAssay (Tox21) are Potency and activation values, retold here.

Test [1] can be described thus: qHTS assay to identify small molecule antagonists of the thyroid receptor (TR) signaling pathway - cell viability counter screen (AID 743064). Note: nearly all actives have a fitted effect of over 50% in size. Note: potency is the fitted concentration of half-maximal effect. The procedure, abridged:
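In-well cytotoxicity read by CellTiter-Fluor (30 min, 37 C) following 23.5 h exposure of GH3 cells bearing a TRE-luciferase sensor. Compounds were added alongside 1 nM (final) T3 to drive TR transactivation.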
For orientation: qHTS replaces the single test concentration by a dilution series.

Test [2] in a line: qHTS assay to identify small molecule antagonists of the thyroid receptor (TR) signaling pathway (AID 743065). Note: nearly all actives have a fitted effect of over 55% in size. Note: potency is the fitted concentration of half-maximal effect. Put shortly:
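GH3.TRE-Luc rat pituitary cells carrying two TR response elements driving luciferase were plated for 4 h, given compound plus 1 nM T3 (final), and incubated 23.5 h at 37 C. ONE-Glo luminescence measured reporter inhibition; CellTiter-Fluor fluorescence tracked cytotoxicity.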

Test [3] concerns thyroid hormone receptor (rat, GH3 cells). Put plainly: qHTS assay to identify small molecule agonists of the thyroid receptor (TR) signaling pathway (AID 743066; calls by dose curve).
Test [4] concerns the target Estrogen receptor (Homo sapiens) (UniProt P03372). Put plainly: qHTS assay to identify small molecule antagonists of the estrogen receptor alpha (ER-alpha) signaling pathway (AID 743069; active = well fitted curve in the direction sought with a large enough effect in the signal ratio in the repeat runs, not every such curve was filed as active; inconclusive = weak or mixed curves, or effect the other way; inactive = no such curve, though single readings can be large or run the other way; the % refers to the signal ratio). The procedure, abridged:
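Estradiol-stimulated ER-alpha-UAS-bla HEK293 cells, 18 hr compound exposure at 37C. LiveBLAzer B/G substrate, 2 hr RT, fluorescence read.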

For test [5] the target is unchanged. Put plainly: qHTS assay to identify small molecule agonists of the estrogen receptor alpha (ER-alpha) signaling pathway (AID 743075; calls by dose curve;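 note: HEK293 GripTite cells with ER-alpha and UAS-driven beta-lactamase reporter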; note: potency is the fitted concentration of half-maximal effect).
For test [6] the target is unchanged. Briefly: qHTS assay to identify small molecule agonists of the estrogen receptor alpha (ER-alpha) signaling pathway using the BG1 cell line (AID 743079). Note: nearly all actives have a fitted effect of over 20% in size. Note: potency is the fitted concentration of half-maximal effect. As to conditions: BG1Luc4E2 cells, ERE-luciferase agonist, 22 h; activation: at 70.3 µM (top of the series).
A short description of test [7]: qHTS assay to identify small molecule antagonists of the estrogen receptor alpha (ER-alpha) signaling pathway using the BG1 cell line (AID 743080; calls by dose curve;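 note: BG1 cells stimulated with 17beta-estradiol alongside compound; nearly all actives have a fitted effect of over 25% in size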). Put shortly: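 After 5 days in phenol-red-free 10% charcoal-stripped FBS medium, BG1-Luc-4E2 cells were seeded, left 24 h at 37 C, co-treated with compounds and 17beta-estradiol for 21.5 h, then assayed for viability and luciferase.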

Test [8] in a line: qHTS assay to identify small molecule antagonists of the estrogen receptor alpha (ER-alpha) signaling pathway using the BG1 cell line - cell viability counter screen (AID 743081).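 Note: compound given together with 17beta-estradiol as the ER stimulus; nearly all actives have a fitted effect of over 45% in size.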 Note: potency is the fitted concentration of half-maximal effect.
Another test addresses Aromatase (Homo sapiens) (UniProt P11511). Briefly: qHTS assay to identify aromatase inhibitors (AID 743083). Note: nearly all actives have a fitted effect of over 55% in size. Note: potency is the fitted concentration of half-maximal effect.
Test [9] in a line: qHTS assay to identify small molecule antagonists of the estrogen receptor alpha (ER-alpha) signaling pathway - cell viability counter screen (AID 743074; calls by dose curve;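 note: HEK293 cells carrying ER-alpha-UAS-bla reporter stimulated with 17beta-estradiol; nearly all actives have a fitted effect of over 45% in size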).

Activity calls are given as the source filed them. Unless noted, calls come from the whole dose curve; as a rule, active = well fitted curve in the direction sought with a large enough effect in the repeat runs; inconclusive = weak or mixed curves; inactive = no such curve, though single readings can be large; an effect the other way counts as inactive or inconclusive.
% is set by controls: 0 for no effect and ±100 for the full control effect.

Chain of Estrogen receptor (Homo sapiens) (P03372 whole entry, looked up): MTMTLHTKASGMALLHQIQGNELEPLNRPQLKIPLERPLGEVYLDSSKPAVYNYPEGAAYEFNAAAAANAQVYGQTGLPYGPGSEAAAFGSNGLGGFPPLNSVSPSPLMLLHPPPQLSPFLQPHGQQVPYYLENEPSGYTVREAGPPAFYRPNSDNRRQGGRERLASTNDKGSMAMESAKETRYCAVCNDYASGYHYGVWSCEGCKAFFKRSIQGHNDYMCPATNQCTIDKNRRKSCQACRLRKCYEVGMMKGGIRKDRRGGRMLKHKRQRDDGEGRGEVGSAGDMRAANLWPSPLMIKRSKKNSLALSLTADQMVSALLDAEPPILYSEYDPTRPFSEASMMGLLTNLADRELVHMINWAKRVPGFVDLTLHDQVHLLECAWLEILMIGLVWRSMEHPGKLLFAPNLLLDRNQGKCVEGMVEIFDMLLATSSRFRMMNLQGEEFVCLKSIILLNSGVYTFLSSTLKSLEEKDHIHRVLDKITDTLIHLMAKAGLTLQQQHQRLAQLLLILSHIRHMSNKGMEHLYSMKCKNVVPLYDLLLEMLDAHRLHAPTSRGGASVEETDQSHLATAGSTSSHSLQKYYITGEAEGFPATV
Chain of Aromatase (Homo sapiens) (P11511 whole entry, looked up): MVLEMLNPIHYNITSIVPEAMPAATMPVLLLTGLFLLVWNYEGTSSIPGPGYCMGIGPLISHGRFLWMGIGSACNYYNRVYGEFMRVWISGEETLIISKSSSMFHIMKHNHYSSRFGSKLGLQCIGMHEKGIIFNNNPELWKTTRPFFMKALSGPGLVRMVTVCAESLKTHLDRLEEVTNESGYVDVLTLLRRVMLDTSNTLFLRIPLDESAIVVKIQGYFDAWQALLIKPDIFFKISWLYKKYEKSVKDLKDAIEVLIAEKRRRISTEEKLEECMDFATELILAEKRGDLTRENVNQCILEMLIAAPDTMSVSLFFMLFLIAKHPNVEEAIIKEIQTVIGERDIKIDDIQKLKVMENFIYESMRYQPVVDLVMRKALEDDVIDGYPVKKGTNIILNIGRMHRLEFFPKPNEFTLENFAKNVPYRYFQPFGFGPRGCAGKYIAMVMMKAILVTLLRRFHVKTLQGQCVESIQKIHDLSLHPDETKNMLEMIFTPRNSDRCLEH

Take `O=c1[nH]cnc2[nH]cc(CN3CCCCC3)c12`: the Potency entry in [1], in [2], in test [3], in test [4], in [5] and in [6] was “inactive” throughout. Besides, the Potency entry in [7] and in test [8] was “inactive” throughout.
For `O=C(NOC[C@H](O)CO)c1ccc(F)c(F)c1Nc1ccc(I)cc1F`, the Potency result in [1], in test [2], in test [3], in test [4], in test [5] and in test [6] was “inactive” throughout. In addition, the Potency result (in test [7]; in test [8]; with Aromatase (Homo sapiens)) was “inactive” each time.
For the molecule `CNC[C@@H]1CC[C@@H](N)[C@@H](O[C@H]2[C@H](O)[C@@H](O[C@H]3OC[C@](C)(O)[C@H](NC)[C@H]3O)[C@H](N)C[C@@H]2N)O1`, the Potency entry in [1], in test [2], in test [3], in [4], in [5] and in [6] was “inactive” each time. For the same molecule, the Potency entry (in test [7]; with Aromatase (Homo sapiens)) was “inactive” in each case.
As to `C[C@]12CC[C@@H]3c4ccc(O)cc4CC[C@H]3[C@@H]1CC[C@@H]2OP(=O)(O)O`, the Potency result in test [1], in test [2], in test [3], in test [9], in test [7] and in test [8] was “inactive” in each case. The Potency entry with Aromatase (Homo sapiens) is “inactive”. Moreover, the Potency in [5] was 1.3 nM [inconclusive] (active); in [6], 0.0021 µM (active).
For `COc1cc(/C=C/C(=O)N2CCN(CC(=O)N3CCCC3)CC2)cc(OC)c1OC`, the Potency result in test [1], in test [2], in test [3], in [4], in test [5] and in test [6] was “inactive” in each case. In addition, the Potency result in test [7] and in test [8] was “inactive” throughout.
On to `C[C@]12CC[C@@H]3c4ccc(OC(=O)c5ccccc5)cc4CC[C@H]3[C@@H]1CC[C@@H]2O`, for which the Potency result (in test [1]; in test [2]; in test [3]; in test [9]; in test [8]; with Aromatase (Homo sapiens)) was “inactive” throughout. In addition, the Potency in [5] was 0.7 nM [inconclusive] (active). Moreover, the activation in test [6] was 82.8% (active).
On to `CCCCCCCCCCCCCCCCCCOP(=O)([O-])OC1CC[N+](C)(C)CC1`, for which the Potency entry in test [1], in test [2], in test [3], in [4], in test [5] and in test [6] was “inactive” each time. For the same molecule, the Potency entry (in test [7]; in test [8]; with Aromatase (Homo sapiens)) was “inactive” each time.
In the case of `O=S(=O)(O)c1cc(O)c2c(N=Nc3ccc(Nc4ccccc4)c4c(S(=O)(=O)O)cccc34)cc(S(=O)(=O)O)cc2c1`, the Potency in [1] is 26.6 µM (active); in test [2] it was 23.7 µM (active); in test [8], 15 µM (active); with Aromatase (Homo sapiens), 23.7 µM (active). Also, the Potency result in test [3], in test [4], in [9] and in [5] was “inactive” throughout.
Take `O=P(O)(O)OC[C@H]1O[C@](O)(COP(=O)(O)O)[C@@H](O)[C@@H]1O`: the Potency result in test [1], in [2], in test [3], in [4], in [9] and in [7] was “inactive” in each case. For the same molecule, the Potency result (in test [8]; with Aromatase (Homo sapiens)) was “inactive” in each case. Further, the Potency in test [6] was 10.6 µM (active).
Consider `Nc1ccn(C[C@@H](CO)OCP(=O)(O)O)c(=O)n1`, for which the Potency result in test [1], in test [2], in test [3], in [4], in test [9] and in test [7] was “inactive” each time. Besides, the Potency entry with Aromatase (Homo sapiens) is “inactive”.
`Cc1ncc(COP(=O)(O)O)c(CN)c1O`: the Potency entry in test [1], in test [2], in [3], in [4], in [5] and in [6] was “inactive” in each case. The Potency result (in test [7]; in test [8]; in the test with Aromatase (Homo sapiens)) was “inactive” each time.
Turning to `NC(=O)c1ccc[n+]([C@@H]2O[C@H](COP(=O)([O-])OP(=O)(O)OC[C@H]3O[C@@H](n4cnc5c(N)ncnc54)[C@H](O)[C@@H]3O)[C@@H](O)[C@H]2O)c1`, the Potency entry in [1], in [2], in test [3], in test [4], in test [5] and in [6] was “inactive” throughout. Further, the Potency entry (in test [7]; in [8]; with Aromatase (Homo sapiens)) was “inactive” in each case.
Turning to `C=C[C@]1(C)C[C@@H](OC(=O)CSC(C)(C)CNC(=O)[C@H](N)C(C)C)[C@]2(C)[C@H](C)CC[C@]3(CCC(=O)[C@H]32)[C@@H](C)[C@@H]1O`, the Potency in test [1] was 2.66 µM (active); in test [2], 13.3 µM (active); in test [8], 5.96 µM (active); with Aromatase (Homo sapiens), 21.1 µM (active). Also, the Potency entry in test [3], in test [4], in [9] and in test [5] was “inactive” each time.
As for `CC(=O)[C@@]1(O)CC[C@H]2[C@@H]3C=C(Cl)C4=CC(=O)[C@@H]5C[C@@H]5[C@]4(C)[C@H]3CC[C@@]21C`, the Potency result in [1], in [2], in test [3], in test [9], in [5] and in test [6] was “inactive” throughout. The Potency entry (in [7]; in test [8]; with Aromatase (Homo sapiens)) was “inactive” in each case.
On to `CCOc1ccc(N=C(C)Nc2ccc(OCC)cc2)cc1`, for which the Potency result in test [1], in test [2], in test [3], in test [4], in test [5] and in [6] was “inactive” in each case. In addition, the Potency result (in test [7]; in the test with Aromatase (Homo sapiens)) was “inactive” each time.
On to `COc1cc(S(C)=O)ccc1-c1nc2ncccc2[nH]1` (centres undefined), for which the Potency result in [1], in test [2], in test [3], in test [4], in [5] and in test [6] was “inactive” in each case. For the same molecule, the Potency result (in test [7]; in [8]; in the test with Aromatase (Homo sapiens)) was “inactive” throughout.
As to `Nc1nc2[nH]cc(CCc3ccc(C(=O)N[C@@H](CCC(=O)O)C(=O)O)cc3)c2c(=O)[nH]1`, the Potency result in test [1], in test [2], in [3], in test [4], in test [5] and in test [6] was “inactive” each time. For the same molecule, the Potency result (in [7]; in [8]; with Aromatase (Homo sapiens)) was “inactive” throughout.
